# Laboratory results from the supplement of paper PMC13172266.
# Tests used:
# Experiment in all cases: cell proliferation relative to vehicle (% of vehicle); higher = less growth inhibition
# Settings in all cases: 72 h
# [1] = tested on: U2932 TK216-resistant clone 2
# Procedure, shortened: (§1)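 A library of 348 targeted inhibitors was screened against the ABC-DLBCL cell line U2932, using parental cells and two clones made resistant to an ETS-targeting agent through repeated exposure over almost a year. The cells were cultured at 37°C and 5% CO2 in medium containing 10% FBS and treated at 500 nM or 50 nM for 72 h, after which MTT was added for 4 h, stopped with 25% SDS, and absorbance was read on a Cytation 3. Proliferation is given as the percentage of proliferating cells relative to the vehicle, DMSO.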
# [2] = tested on: U2932 TK216-resistant clone 3
# Procedure, shortened: as §1
# U2932 parental = tested on: U2932 parental
# Procedure, shortened: as §1
smiles,measurement,setting,value
CN1CCCN(C(=O)c2cccc(-c3ccc(/C=C4/C(=O)Nc5ccc(Cl)cc54)o3)c2)CC1,cell proliferation,[1]; 50 nM,105
same,cell proliferation,[1]; 500 nM,80.8
same,cell proliferation,[2]; 50 nM,97
same,cell proliferation,[2]; 500 nM,88.5
same,cell proliferation,U2932 parental; 50 nM,104
same,cell proliferation,U2932 parental; 500 nM,96.5
C[C@H](NC(=O)/C(C#N)=C/c1cccc(Br)n1)c1ccccc1,cell proliferation,[1]; 50 nM,108
same,cell proliferation,[1]; 500 nM,111
same,cell proliferation,[2]; 50 nM,109
same,cell proliferation,[2]; 500 nM,102
same,cell proliferation,U2932 parental; 50 nM,105
same,cell proliferation,U2932 parental; 500 nM,102
COc1cc2nccc(Oc3ccc(NC(=O)C4(C(=O)Nc5ccc(F)cc5)CC4)cc3)c2cc1OC [Cabozantinib malate (XL184)],cell proliferation,[1]; 50 nM,109
same,cell proliferation,[1]; 500 nM,109
same,cell proliferation,[2]; 50 nM,102
same,cell proliferation,[2]; 500 nM,95.7
same,cell proliferation,U2932 parental; 50 nM,109
same,cell proliferation,U2932 parental; 500 nM,103
CCC[C@H](Nc1nc(-c2ccc(NC(=O)NCC)c(OC)c2)ncc1C)c1cccnc1 [CYT997 (Lexibulin)],cell proliferation,[1]; 50 nM,10.1
same,cell proliferation,[1]; 500 nM,9.29
same,cell proliferation,[2]; 50 nM,8
same,cell proliferation,[2]; 500 nM,12.1
same,cell proliferation,U2932 parental; 50 nM,10.4
same,cell proliferation,U2932 parental; 500 nM,14.3
CCC(C)(C)C(=O)O[C@H]1C[C@@H](C)C=C2C=C[C@H](C)[C@H](CC[C@@H]3C[C@@H](O)CC(=O)O3)[C@H]21 [Simvastatin],cell proliferation,[1]; 50 nM,91.4
same,cell proliferation,[1]; 500 nM,88.7
same,cell proliferation,[2]; 50 nM,98.4
same,cell proliferation,[2]; 500 nM,89.1
same,cell proliferation,U2932 parental; 50 nM,90.5
same,cell proliferation,U2932 parental; 500 nM,87.4
C[C@H]1c2cccc(O)c2C(=O)C2=C(O)[C@]3(O)C(=O)C(C(N)=O)=C(O)[C@@H](N(C)C)[C@@H]3[C@@H](O)[C@@H]21 [Doxycycline Hyclate],cell proliferation,[1]; 50 nM,104
same,cell proliferation,[1]; 500 nM,105
same,cell proliferation,[2]; 50 nM,102
same,cell proliferation,[2]; 500 nM,102
same,cell proliferation,U2932 parental; 50 nM,106
same,cell proliferation,U2932 parental; 500 nM,105
Nc1ncn([C@@H]2O[C@H](CO)[C@@H](O)[C@H]2O)c(=O)n1 [Azacitidine],cell proliferation,[1]; 50 nM,103
same,cell proliferation,[1]; 500 nM,96.5
same,cell proliferation,[2]; 50 nM,103
same,cell proliferation,[2]; 500 nM,97.2
same,cell proliferation,U2932 parental; 50 nM,99.9
same,cell proliferation,U2932 parental; 500 nM,91.8
C=CCn1c(=O)c2cnc(Nc3ccc(N4CCN(C)CC4)cc3)nc2n1-c1cccc(C(C)(C)O)n1,cell proliferation,[1]; 50 nM,89.6
same,cell proliferation,[1]; 500 nM,20.5
same,cell proliferation,[2]; 50 nM,99.7
same,cell proliferation,[2]; 500 nM,38.7
same,cell proliferation,U2932 parental; 50 nM,94.7
same,cell proliferation,U2932 parental; 500 nM,33.1
COc1ccc(-c2nc(N3CCOCC3)c3sc(CN(C)c4ncc(C(=O)NO)cn4)cc3n2)cn1,cell proliferation,[1]; 50 nM,0.345
same,cell proliferation,[1]; 500 nM,2.02
same,cell proliferation,[2]; 50 nM,3.18
same,cell proliferation,[2]; 500 nM,9.31
same,cell proliferation,U2932 parental; 50 nM,0.767
same,cell proliferation,U2932 parental; 500 nM,3.78
CN1CCC(CNc2ccc3ncc(-c4cccc(OC(F)(F)F)c4)n3n2)CC1 [SGI-1776 free base],cell proliferation,[1]; 50 nM,103
same,cell proliferation,[1]; 500 nM,86.7
same,cell proliferation,[2]; 50 nM,105
same,cell proliferation,[2]; 500 nM,82.4
same,cell proliferation,U2932 parental; 50 nM,95.5
same,cell proliferation,U2932 parental; 500 nM,94.1
COC(=O)Nc1ccc(-c2nc(N3CCOCC3)c3cnn(C4CCN(C(=O)OC)CC4)c3n2)cc1,cell proliferation,[1]; 50 nM,107
same,cell proliferation,[1]; 500 nM,55.1
same,cell proliferation,[2]; 50 nM,101
same,cell proliferation,[2]; 500 nM,56.4
same,cell proliferation,U2932 parental; 50 nM,101
same,cell proliferation,U2932 parental; 500 nM,46.9
O=C(c1ccc(/C=C/c2n[nH]c3ccccc23)cc1)N1CCNCC1,cell proliferation,[1]; 50 nM,109
same,cell proliferation,[1]; 500 nM,91
same,cell proliferation,[2]; 50 nM,104
same,cell proliferation,[2]; 500 nM,82.4
same,cell proliferation,U2932 parental; 50 nM,95
same,cell proliferation,U2932 parental; 500 nM,72.2
CC(C)C(=O)Nc1ccc([N+](=O)[O-])c(C(F)(F)F)c1 [Flutamide],cell proliferation,[1]; 50 nM,90.7
same,cell proliferation,[1]; 500 nM,87.2
same,cell proliferation,[2]; 50 nM,97.2
same,cell proliferation,[2]; 500 nM,98.3
same,cell proliferation,U2932 parental; 50 nM,89.3
same,cell proliferation,U2932 parental; 500 nM,87.6
CNCc1ccc(-c2[nH]c3cc(F)cc4c3c2CCNC4=O)cc1,cell proliferation,[1]; 50 nM,101
same,cell proliferation,[1]; 500 nM,94.9
same,cell proliferation,[2]; 50 nM,99.8
same,cell proliferation,[2]; 500 nM,108
same,cell proliferation,U2932 parental; 50 nM,96.6
same,cell proliferation,U2932 parental; 500 nM,93.4
COc1cc(CCc2cc(NC(=O)c3ccc(N4CC(C)NC(C)C4)cc3)n[nH]2)cc(OC)c1 (stereo not drawn),cell proliferation,[1]; 50 nM,102
same,cell proliferation,[1]; 500 nM,101
same,cell proliferation,[2]; 50 nM,103
same,cell proliferation,[2]; 500 nM,102
same,cell proliferation,U2932 parental; 50 nM,98.4
same,cell proliferation,U2932 parental; 500 nM,95.6
CCCCCCNC(=O)n1cc(F)c(=O)[nH]c1=O [Carmofur],cell proliferation,[1]; 50 nM,98.3
same,cell proliferation,[1]; 500 nM,101
same,cell proliferation,[2]; 50 nM,104
same,cell proliferation,[2]; 500 nM,99.8
same,cell proliferation,U2932 parental; 50 nM,102
same,cell proliferation,U2932 parental; 500 nM,103
CS(=O)(=O)c1ccc(C(=O)Nc2ccc(Cl)c(-c3ccccn3)c2)c(Cl)c1 [Vismodegib (GDC-0449)],cell proliferation,[1]; 50 nM,106
same,cell proliferation,[1]; 500 nM,108
same,cell proliferation,[2]; 50 nM,108
same,cell proliferation,[2]; 500 nM,113
same,cell proliferation,U2932 parental; 50 nM,98.2
same,cell proliferation,U2932 parental; 500 nM,103
CCNC(=O)c1noc(-c2cc(C(C)C)c(O)cc2O)c1-c1ccc(CN2CCOCC2)cc1,cell proliferation,[1]; 50 nM,4.68
same,cell proliferation,[1]; 500 nM,4.69
same,cell proliferation,[2]; 50 nM,21.4
same,cell proliferation,[2]; 500 nM,21.1
same,cell proliferation,U2932 parental; 50 nM,3.32
same,cell proliferation,U2932 parental; 500 nM,3.9
CCCCCCCCCCCC1=C(O)C(=O)C=C(O)C1=O [Embelin],cell proliferation,[1]; 50 nM,90.5
same,cell proliferation,[1]; 500 nM,98.8
same,cell proliferation,[2]; 50 nM,103
same,cell proliferation,[2]; 500 nM,103
same,cell proliferation,U2932 parental; 50 nM,100
same,cell proliferation,U2932 parental; 500 nM,89.7
C[C@@H](Oc1cc(-c2cnn(C3CCNCC3)c2)cnc1N)c1c(Cl)ccc(F)c1Cl,cell proliferation,[1]; 50 nM,97.6
same,cell proliferation,[1]; 500 nM,74.4
same,cell proliferation,[2]; 50 nM,86.4
same,cell proliferation,[2]; 500 nM,61.9
same,cell proliferation,U2932 parental; 50 nM,89.9
same,cell proliferation,U2932 parental; 500 nM,56.5
COC(=O)c1ccc([C@H]2c3[nH]c4ccccc4c3C[C@H](C(=O)OC)N2C(=O)CCl)cc1,cell proliferation,[1]; 50 nM,85
same,cell proliferation,[1]; 500 nM,-2.9
same,cell proliferation,[2]; 50 nM,84
same,cell proliferation,[2]; 500 nM,-4.49
same,cell proliferation,U2932 parental; 50 nM,100
same,cell proliferation,U2932 parental; 500 nM,-1.25
C[C@H](Nc1ncnc2nc[nH]c12)c1cc2cccc(Cl)c2c(=O)n1-c1ccccc1,cell proliferation,[1]; 50 nM,103
same,cell proliferation,[1]; 500 nM,92.2
same,cell proliferation,[2]; 50 nM,95.6
same,cell proliferation,[2]; 500 nM,94.3
same,cell proliferation,U2932 parental; 50 nM,106
same,cell proliferation,U2932 parental; 500 nM,108
Cc1[nH]nc2ccc(-c3cncc(OC[C@@H](N)Cc4ccccc4)c3)cc12,cell proliferation,[1]; 50 nM,95.6
same,cell proliferation,[1]; 500 nM,41.7
same,cell proliferation,[2]; 50 nM,99.4
same,cell proliferation,[2]; 500 nM,40.6
same,cell proliferation,U2932 parental; 50 nM,93.5
same,cell proliferation,U2932 parental; 500 nM,31.7
